The values that follow come from PubChem BioAssay (NCI).

SMILES strings stand for the structures. Compounds without any hit were thinned out: in the full panel of roughly 79,000, 15% have a hit. Unmarked numbers belong to inactive results. Active and inactive are the calls of the source. Cut-off read from the data, not from the text of the source: active = growth inhibition above about 70%; inactive = the rest.

Experiment [1] in a line: NCI Yeast Anticancer Drug Screen. Data for the rad50 strain (AID 155).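 Note: 0% = growth of vehicle-only cultures of the same strain.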 To be noted: S. cerevisiae rad50 strain growth inhibition; at 50.0 µM; stronger effect = higher value. A digest of the protocol:
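Vehicle-treated cultures provide the reference for the growth inhibition reported for compound-exposed, repair-deficient yeast.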

The nature of experiment [2]: NCI Yeast Anticancer Drug Screen. Data for the mec2-1 strain (AID 157). Particulars: S. cerevisiae mec2-1 strain, at 50.0 µM, stronger effect = higher value. Summed up: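 mec2-1 yeast strain, carrying an alteration in DNA damage repair or cell cycle control, was exposed to compounds; growth inhibition was measured relative to vehicle-treated controls.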
A short description of experiment [3]: NCI Yeast Anticancer Drug Screen. Data for the sgs1 mgt1 strain (AID 161).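 Note: 0% = growth of cultures given vehicle only.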 Particulars: S. cerevisiae sgs1 mgt1 strain, at 50.0 µM, stronger effect = higher value. A digest of the protocol: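 Percent growth inhibition was derived by comparing compound-exposed mutant yeast with vehicle-exposed cultures. The strain carries alterations in DNA damage repair.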
Experiment [4] in a line: NCI Yeast Anticancer Drug Screen. Data for the cln2 rad14 strain (AID 165).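 Note: 0% = growth equal to vehicle treated cultures.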 Particulars: S. cerevisiae cln2 rad14 strain, at 50.0 µM, stronger effect = higher value. A digest of the protocol: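 Yeast carrying cln2 and rad14 alterations (cell cycle control and DNA damage repair) were exposed to compounds. Growth inhibition was measured against vehicle-treated controls.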
Experiment [5] can be described thus: NCI Yeast Anticancer Drug Screen. Data for the bub3 strain (AID 167). To be noted: S. cerevisiae bub3 mutant strain, at 50.0 µM, stronger effect = higher value. A digest of the protocol:
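Mutant yeast screening strain plus compound; vehicle-treated cultures serve as the 0% inhibition reference.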

The nature of experiment [6]: NCI Yeast Anticancer Drug Screen. Data for the mlh1 rad18 strain (AID 175). Particulars: S. cerevisiae mlh1 rad18 strain growth inhibition; at 50.0 µM; stronger effect = higher value. Summed up:
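Growth inhibition of the yeast strain was measured after compound exposure and expressed relative to vehicle-treated controls. The strain carries defined defects in DNA damage repair.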

Turning to `CC(=O)C(CCC(=O)O)(CCC(=O)O)c1ccccc1`, the growth inhibition was 2% in experiment [1]; 21.6% in experiment [2]; 5.3% in experiment [3]; -49.4% in experiment [4]; 13.7% in experiment [5]; 20.2% in experiment [6].

Consider `CN1CCN(C(=S)N(C(=O)c2ccc(Cl)cc2)C2CCCCC2)CC1`, for which the growth inhibition in experiment [1] was -67%; in experiment [2], -53.4%; in experiment [3], -54.8%; in experiment [4], -26.4%; in experiment [5], -66.9%; in experiment [6] it was -65.7%.

On to `O=S(=O)(NCCBr)c1ccccc1`, for which the growth inhibition is -1.5% in experiment [1]; 2.45% in experiment [2]; -8.9% in experiment [3]; 11.6% in experiment [4]; -2% in experiment [5]; 2.05% in experiment [6].

Consider `Cc1cccc(C)c1Nc1n[nH]c(=S)s1`, for which the growth inhibition in experiment [1] was 18.3%; in experiment [2], 33.8%; in experiment [3], 45.5%; in experiment [4], 0.8%; in experiment [5], 44.5%; in experiment [6], 13.9%.

In the case of `COc1cc(Cc2c(OC)c(OC)cc(C)c2C(=O)O)cc(OC)c1`, the growth inhibition in experiment [1] was 18.6%; in experiment [2], -12.8%; in experiment [3], -1.75%; in experiment [4], 6.95%; in experiment [5] it was -13.9%; in experiment [6], -14.4%.

Turning to `CC(=O)CC(=O)NCc1ccncc1`, the growth inhibition in experiment [1] was -5.85%; in experiment [2] it was 8.1%; in experiment [3], 12.1%; in experiment [4], -44.3%; in experiment [5], 26.9%; in experiment [6], -1.9%.

On to `Cc1c(-c2ccc(N)cc2)c(=O)oc2cc(O)ccc12`, for which the growth inhibition is -8.65% in experiment [1]; -11.1% in experiment [2]; -2.2% in experiment [3]; 33% in experiment [4]; 8.1% in experiment [5]; 8.55% in experiment [6].

As to `CCOC(=O)C(CNCc1ccccc1)(c1ccccc1)c1ccccc1`, the growth inhibition in experiment [1] is -6.5%; in experiment [2] it was -4.85%; in experiment [3], -23.9%; in experiment [4], -31.3%; in experiment [5], 9.95%; in experiment [6], 2.45%.

Take `CC12CCC(=O)C=C1CCC1C2CCC2(C)C(C(=O)Cn3c(=O)cc[nH]c3=O)CCC12` (configuration not stated): the growth inhibition in experiment [1] is 1.2%; in experiment [2], -3.7%; in experiment [3], -0.5%; in experiment [4], 15.8%; in experiment [5], -1.35%; in experiment [6], 1.85%.

For the molecule `Cc1c(-c2nc(N)nc(C3CC3)c2C)nc(N)nc1C1CC1`, the growth inhibition in experiment [1] is 4.55%; in experiment [2] it was -9.1%; in experiment [3], -12.7%; in experiment [4], -11.7%; in experiment [5] it was -26.8%; in experiment [6], -7.35%.

Regarding `CCC[CH2][Sn]1([CH2]CCC)[O]C2C(CO)OC(n3c(Br)c(C(N)=O)c4c(N)ncnc43)C2[O]1` (configuration not stated), the growth inhibition in experiment [1] is 98.3% (active); in experiment [2], 98.4% (active); in experiment [3], 98.7% (active); in experiment [4], 97.5% (active); in experiment [5] it was 97.5% (active); in experiment [6], 98.5% (active).

Take `COc1ccc(N)nn1`: the growth inhibition in experiment [1] is 1.6%; in experiment [2], -6.9%; in experiment [3] it was -9.15%; in experiment [4] it was 7.5%; in experiment [5], 4.75%; in experiment [6] it was -10.2%.

For `CC1c2c(ccc3ccccc23)CCC1CC1CCCc2ccc3ccccc3c21` (configuration not stated), the growth inhibition in experiment [1] was 45.6%; in experiment [2], -6.15%; in experiment [3], 4.7%; in experiment [4], 2.2%; in experiment [5], -1%; in experiment [6], 17.7%.

In the case of `COC(=O)CNC(=O)Nc1cc(N2C(=O)ON3C2C(C)(C)N(O)C3(C)C)ccc1C` (configuration not stated), the growth inhibition in experiment [1] is 2.95%; in experiment [2], 13.8%; in experiment [3], 16.9%; in experiment [4], 20.6%; in experiment [5], 15.2%; in experiment [6], -22.6%.

On to `COC(=O)C1(c2ccccc2)Cc2ccccc2-c2ccccc21` (configuration not stated), for which the growth inhibition is -24.1% in experiment [1]; -9.5% in experiment [2]; -10.2% in experiment [3]; -16.3% in experiment [4]; 26.1% in experiment [5]; -17% in experiment [6].

Regarding `C/C(=N/O)c1ccc[cH-]1.[Fe+2].c1cc[cH-]c1`, the growth inhibition in experiment [1] was 20.1%; in experiment [2], -5.3%; in experiment [3], 0.45%; in experiment [4], -0.8%; in experiment [5], -8.4%; in experiment [6], -11.5%.

In the case of `c1ccc(COc2ccc(CC3SCCCS3)cc2)cc1`, the growth inhibition in experiment [1] is -30.5%; in experiment [2], -35.8%; in experiment [3], -10.4%; in experiment [4], 24.9%; in experiment [5], 16.6%; in experiment [6], -7.5%.

`O=C(O)CCC(=O)CCc1ccccc1C(=O)O`: the growth inhibition in experiment [1] is 12.3%; in experiment [2], -15.8%; in experiment [3], 4.3%; in experiment [4] it was -38.1%; in experiment [5], -23.1%; in experiment [6] it was 7.85%.

Regarding `O=c1[nH]nc(SCc2ccccc2)c(=O)[nH]1`, the growth inhibition in experiment [1] is -18.1%; in experiment [2], -3.5%; in experiment [3] it was -16.6%; in experiment [4] it was -5.8%; in experiment [5], 0%; in experiment [6], -18.9%.

`CCCCOC(=O)C(C)OC(=O)COc1ccc(Cl)cc1C` (configuration not stated): the growth inhibition is 5.05% in experiment [1]; -13.7% in experiment [2]; 15.4% in experiment [3]; -40.7% in experiment [4]; 2.25% in experiment [5]; -1.05% in experiment [6].

On to `CN1C/C(=C/c2ccc(N(C)C)cc2)C(=O)/C(=C/c2ccc(N(C)C)cc2)C1`, for which the growth inhibition was -2.45% in experiment [1]; -6.9% in experiment [2]; -16.9% in experiment [3]; -5.3% in experiment [4]; -3.7% in experiment [5]; -18.9% in experiment [6].

Regarding `COc1onc(C)c1CC(=O)O`, the growth inhibition in experiment [1] was 2.7%; in experiment [2], 1.2%; in experiment [3] it was -7.3%; in experiment [4] it was -32.1%; in experiment [5], -8.65%; in experiment [6], 2.75%.
